Screening data as filed in PubChem.
MARV entry inh – Marburg virus entry inhibition | AID 540276 | Marburg virus pseudotyped entry inhibition, cell reporter | actives 1.8% (n = 300,000) | Potency, µM (series often up to 37.8 µM), inactives show at the top dose activity change, negative = inhibition, actives largely listed as inhibitors; calls by dose curve; tested in HEK293 cells; note: potency is the fitted concentration of half-maximal effect
HCMV antiviral – human cytomegalovirus inhibition; HFF cells, HCMV-luciferase reporter, 72 h; hits give low values; activity change, negative = inhibition, % at 57.5 µM; AID 1259415; actives 4.5% (n = 410,000); in the data active = activity change below about -60%; inconclusive = no clear call, values can overlap the other calls; inactive = above about -39%
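Two-dose cell screen: HFF monolayers treated with compounds and infected with luciferase-expressing HCMV at 1 PFU/cell, 72 h at 37C, then lysed for luciferase measurement.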
VACV mCherry inh – inhibitors of vaccinia virus infection (mCherry reporter signal). Potency, µM (series often up to 36.5 µM), for the others: at the top dose activity change, negative = inhibition, most hits filed as inhibitors. actives 0.63% (n = 310,000). Vaccinia virus mCherry reporter infection, fluorescence; calls by dose curve; tested in A549 cells; note: potency is the fitted concentration of half-maximal effect; nearly all actives have a fitted effect of over 35% in size
FMDV antiviral – foot and mouth disease virus antiviral activity | FMDV antiviral cell-based qHTS | Potency, µM (top dose mostly 57.9 µM), for the others: at the highest dose activity change, negative = inhibition, usual class: inhibitors | actives 1.2% (n = 410,000); calls by dose curve; tested in HEK293T cells; note: read-out not given here; potency is the fitted concentration of half-maximal effect; nearly all actives have a fitted effect of over 45% in size
LASV entry inh – inhibitors of Lassa virus binding or cell entry; Potency, µM (titrated, usually from 37.9 µM), without a hit: at the highest dose activity change, negative = inhibition, hits mostly inhibitors; Lassa virus pseudotype entry inhibition, cell reporter; actives 1.2% (n = 300,000); calls by dose curve; tested in HEK293 cells; note: potency is the fitted concentration of half-maximal effect; nearly all actives have a fitted effect of over 50% in size
Vaccinia Venus – vaccinia inhibition (Venus reporter); Potency, µM (top dose mostly 36.5 µM), inactives show top-dose activity change, negative = inhibition, hits mostly inhibitors; Vaccinia virus Venus reporter expression, fluorescence; actives 0.46% (n = 330,000); calls by dose curve; tested in A549 cells; note: potency is the fitted concentration of half-maximal effect; nearly all actives have a fitted effect of over 30% in size
The depositor's hits bear a star; i = inactive; ? = inconclusive; · = not tested or not shown; [ ] = another dose, or the depositor's remark. Shown are actives, neighbours in structure and some others; about 6.5% of the full set was active somewhere. % is set by controls: 0 for no effect and ±100 for the full control effect.

SMILES	MARV entry inh	HCMV antiviral	VACV mCherry inh	FMDV antiviral	LASV entry inh	Vaccinia Venus
Cc1cc(C)cc(OCC(=O)N/N=C/c2ccc([N+](=O)[O-])o2)c1	?	?	?	-10%	?	?
CCOc1ccccc1-n1c(N)c(C(N)=O)sc1=S	3%	-63*	·	2%	3%	·
CCSc1nnc(-c2cccc(S(=O)(=O)N(CC)CC)c2)n1Cc1ccccc1	15µM*	-39	·	?	23µM*	·
CCN(CC)c1ccc2cc(-c3nc4ccccc4n3C)c(=O)oc2c1	37%	-79*	?	41%	-1%	?
O=C(CSc1nc2c(c(=O)[nH]1)CN(Cc1ccc3c(c1)OCO3)CC2)Nc1cccc(Cl)c1	0%[46.1 µM]	5	-17%	-10%	18%[46.1 µM]	-7%
C=CCNC(=O)c1ccc(-c2nc(-c3ccccc3)cs2)cc1	?	39	·	21%	?	·
N#CCC(=O)Nc1ccc(C(=O)OCC(=O)NC(=O)Cc2ccccc2)cc1	-2%	-13	-11%	47%	14%	3%
COc1ccc(F)cc1S(=O)(=O)NCC(c1ccco1)S(=O)(=O)c1cccs1 (stereo not drawn)	·	-63*	-11%	80%	-6%[46.1 µM]	-12%
O=C(CN1CCC(C(O)(c2ccccc2)c2ccccc2)CC1)Nc1cc(Cl)ccc1Cl	?	55	-15%	·	8.2µM*	-3%
CC[C@]1(O)CC(O[C@@H]2CC(N(C)C)C(O)C(C)O2)c2c(cc3c(c2O)C(=O)c2c(O)ccc(O)c2C3=O)C1C(=O)OC (stereo partly drawn)	·	·	1%	-8%	·	-2%
COc1ccc2c(c1)/C(=C\c1cccc(/C=C3/C(=O)Nc4ccc(OC)cc43)n1)C(=O)N2	1.6µM*	-98*	-5%	7.1µM*	2.8µM*	-15%
CCS(=O)(=O)c1ccc(N=Nc2ccc(O)c3ncccc23)c(OC)c1	?	-92*	7.9µM*	?	?	?
COc1ccc2c(c1)CCc1cnc(-n3ncc(C(=O)NCC(C)(C)CN(C)C)c3C)nc1-2	·	·	?	0%	·	-27%
Cc1c(-c2nsc(NC(=O)c3ccc(Cl)cc3)n2)nnn1-c1ccc(C(C)C)cc1	·	-79*	-18%	-14%	-1%[46.1 µM]	-22%
COc1cccc(C(=O)Nc2nc(-c3nnn(-c4ccccc4C(F)(F)F)c3C)ns2)c1	·	-76*	-22%	-11%	15%[46.1 µM]	-24%
CC(C)(C)c1ccc(C(=O)Nc2ccc(NC(=O)c3ccco3)cc2)cc1	-8%	-83*	-23%	·	-1%	?
O=C(Nc1ccc(C(=O)N2CCOCC2)cc1)c1cnn2c(C(F)F)cc(-c3ccccc3)nc12	?	39	?	0%	-1%[46.1 µM]	?
CC1(C)Cc2c(c(-c3ccco3)nc3sc4c(NCCO)ncnc4c23)CO1	·	-75*	·	-29%	·	·
CCc1cc(C(=O)N2CCCC(C(=O)c3cccc4ccccc34)C2)n(C)n1 (stereo not drawn)	?	-60*	-15%	?	·	-23%
Cc1ccc(C)n1-c1nnc(N2CCCC(C(=O)NCc3ccc(Cl)cc3)C2)s1 (stereo not drawn)	11%[46.1 µM]	-1	-1%	-30%	0%[46.1 µM]	-22%
COc1ccc(OC)c(N2C(=O)/C(=C/c3ccco3)C(=O)NC2=S)c1	10µM*	·	2%	-28%	-8%	9%
Cc1nnc(SCC(=O)NCc2ccccc2F)c2nn(-c3ccc(Cl)cc3)c(C)c12	·	-9	?	-25%	-11%[46.1 µM]	-19%
Cc1ccc(NC(=O)c2ccncc2)cc1S(=O)(=O)N(C)C	-16%	1	-6%	-3%	-24%	0%
COC(=O)c1ccc(COc2ccccc2/C=C(\C#N)C(=O)Nc2c(C)cccc2C)cc1	11µM*	-25	-10%	11µM*	?	-27%
Cn1ncc([N+](=O)[O-])c1C(=O)Nc1nccs1	0%	-64*	-13%	-6%	16%	3%
SMILES	MARV entry inh	HCMV antiviral	VACV mCherry inh	FMDV antiviral	LASV entry inh	Vaccinia Venus
CC(C)c1ccccc1-n1c(SCc2cc(=O)oc3ccc4ccccc4c23)nnc1-c1cccnc1	?	-33	-24%	14µM*	?	-17%
O=C(CSc1c2c(nc3cc(Cl)ccc13)CCCC2)N1CCN(c2ccccc2)CC1	-27%[46.1 µM]	-78*	-18%	?	-10%[46.1 µM]	-18%
O=C1C=CC(=O)C2=C1C1c3ccccc3C2c2ccccc21	·	·	·	-17%	·	·
Cc1cc(C)cc(NC(=O)c2cccc(N3C(=O)C4C5C=CC(C5)C4C3=O)c2)c1 (stereo not drawn)	?	-13	-18%	10%	-6%[46.1 µM]	-9%
CC(C)c1ccc(C2c3c(-c4ccccc4O)n[nH]c3C(=O)N2CCc2ccccc2)cc1 (stereo not drawn)	?	-100*	-3%	-7%	?	?
COCOc1ccc(Br)cc1C(=O)[C@@H]1O[C@@H]1c1cccc(OC)c1	-17%[14.2 µM]	·	·	·	·	·
N#Cc1c(N)n(CCc2ccc(F)cc2)c2nc3ccccc3nc12	-18%	-69*	·	-23%	1%	-17%
FC(F)(F)c1cccc(-c2cnc3ccc(C4CC4)nn23)c1	·	-82*	·	·	·	·
Cc1oc2c(c1C(=O)N1CCC(C)CC1)C(=O)c1ccccc1C2=O	?	?	?	?	-26%	?
CC[C@]1(O)C[C@@H]2CN(CCc3c([nH]c4ccccc34)[C@](C(=O)OC)(c3cc4c(cc3OC)N(C=O)[C@H]3[C@@](O)(C(=O)OC)[C@H](C(=O)OC)[C@@]5(CC)C=CCN6CC[C@]43[C@H]65)C2)C1	·	·	·	4%	·	·
Cc1cc(C)cc(OCC(=O)NCC2(N(C)C)CCCCC2)c1	?	0	-4%	-20%	10%[46.1 µM]	-5%
O=C(NCCCn1ccnc1)[C@H](Cc1ccccc1)N1C(=O)c2ccccc2C1=O	1%	·	·	·	·	·
CN(C)C(=O)c1ccc(-c2cc3cnc(Nc4ccccc4Cl)cc3[nH]2)cc1	·	-27	·	·	·	·
Cc1nn(-c2ccccc2)c2c1C(O)CC(C)(C)C2 (stereo not drawn)	·	-37	·	-14%	·	·
Cc1ccc(Cc2c(C)nc3nc(SCC(=O)NCCCN4CCOCC4)nn3c2C)cc1	8.9µM*	-15	i	-10%	-7%[46.1 µM]	9%
O=C(CN1CCC(C(O)(c2ccccc2)c2ccccc2)CC1)Nc1ccccc1	23µM*	-27	-13%	·	?	-14%
CCOC(=O)N1CCc2c(sc(NCc3cccs3)c2C(=O)Nc2ccc(OC)cc2OC)C1	·	-91*	-13%	?	?	-9%
Cc1ccc(Cl)cc1Nc1nc(-c2sc(NC(=O)C(C)(C)C)nc2C)cs1	·	-73*	?	-22%	·	-13%
Cc1ccc(NC(=O)C(=O)NCC(c2cccnc2)N2CCN(Cc3ccccc3)CC2)cc1F (stereo not drawn)	·	-16	-16%	?	7%[46.1 µM]	-22%
COC(=O)C1=C(C)N(Cc2ccccc2)C(=S)NC1c1cccc(F)c1 (stereo not drawn)	48%[14.2 µM]	·	·	·	·	·
Cc1ccc(S(=O)(=O)N(C)C)cc1NC(=S)NC(=O)C12CC3CC(CC(C3)C1)C2	?	-63*	i	?	-17%	-9%
Cc1cccc(C2c3[nH]c4ccccc4c3CCN2C(=O)c2noc3c2CCCC3)n1 (stereo not drawn)	·	3	·	15%	·	·
